For 13 compounds, growth results are on record in PubChem BioAssay (NCI).

Holding throughout (assay): NCI-60 one-dose screen, 48 h (100 = growth as untreated, 0 = no growth, -100 = all killed)
Holding throughout (conditions): 10 µM unless noted

In experiment [1] the test system is DU-145 prostate.
The subject of experiment [2] is K-562 leukemia.
Experiment [3] concerns MALME-3M melanoma.
The subject of experiment [4] is MDA-MB-231 breast.
Experiment [5] has as its system RXF 393 renal.
Experiment [6] concerns SF-268 CNS.
The test system of experiment [7] is SF-295 CNS.
The subject of experiment [8] is SF-539 CNS.
Experiment [9] relates to UACC-257 melanoma.
Experiment [10] has as its system M14 melanoma.

The panel holds about 83,000 compounds, 20% with a hit somewhere; the sample as a whole holds those more often.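 Cell lines were cultured in 96-well plates, exposed to a single compound concentration, and assessed for percent growth 48 hours later.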 Values without a mark were called inactive. The source made the active and inactive calls. The calls were made as follows: active = growth percent below 10; inactive = the rest.

In the case of `O=S(=O)(NCCNc1nccc(-c2c(-c3cccc(O)c3)nc3occn23)n1)c1ccc(C(F)(F)F)cc1`, the growth is 108% in experiment [1]; 97.2% in experiment [2]; 7.76% (active) in experiment [3]; 90.7% in [4]; 101% in [5]; 97.3% in experiment [6]. Moreover, the growth was 107% in [7], 114% in experiment [8], 61.1% in experiment [9] and 38.9% in experiment [10].

Consider `CC(Sc1nc2sc3c(c2c(=O)n1-c1ccc(Cl)cc1)CCCC3)C(=O)Nc1nc(-c2ccc(Br)cc2)cs1` (stereo not given), for which the growth was 105% in experiment [1]; 96.5% in experiment [2]; 95.2% in [3]; 89.1% in [4]; 101% in experiment [5]; 93.5% in [6]. The growth is 100% in [7], 107% in experiment [8], 93% in experiment [9] and 94% in [10].

On to `Nc1c(C(=O)Nc2ccnc3ccccc23)sc2nc3c(cc12)CN(Cc1ccccc1)CC3`, for which the growth was 85.6% in experiment [1]; 38.5% in experiment [2]; 96% in experiment [3]; 67.7% in experiment [4]; 96.1% in experiment [5]; 87.8% in [6]. In addition, the growth in experiment [7] is 75.2%; in experiment [8], 99.1%; in experiment [9], 78.8%; in experiment [10], 41.9%.

Turning to `CCCOC(=O)N[C@H]1CCc2cc(OC)c(OC)c(OC)c2-c2ccc(SC)c(=O)cc21`, the growth in [1] was -18.3% (active); in experiment [2] it was 7.7% (active); in [3], 35.4%; in [4], -8.18% (active); in [5], 19.5%; in [6] it was 22.6%. In addition, the growth in experiment [7] was 17.3%; in experiment [8], -21.5% (active); in experiment [9], 71.8%; in experiment [10], 6.23% (active).

Consider `COc1cc(/C=N/NC(=O)c2cnn3c2NC(c2ccccc2)C3)ccc1OCc1ccccc1` (stereo not given), for which the growth in [1] is 6.15% (active); in [2], 3.64% (active); in [3], -20.5% (active); in [4], 5.81% (active); in [5], -4.25% (active); in experiment [6], 19.6%. The growth in experiment [7] is -48.3% (active); in [8], -52.6% (active); in experiment [9], 18.5%; in [10], 14.8%.

As to `O=C(Nc1cccc(C(=O)N2CCc3ccc(Cl)cc32)c1)c1ccco1`, the growth is 67.8% in experiment [1]; 13.9% in experiment [2]; 40.9% in experiment [3]; 44.9% in experiment [4]; 39.9% in experiment [5]; 55.9% in experiment [6]. Besides, the growth in experiment [7] was 30.8%; in [8], 26.8%; in [9], 52.2%; in [10], 18.2%.

As for `COc1ccc(C/C(=C(\C)c2ccc(OCCN3CCCC3)cc2)c2ccc(OCCN3CCCC3)cc2)cc1`, the growth in experiment [1] is 70%; in experiment [2] it was -64.1% (active); in [3], 47.1%; in experiment [4] it was 17.8%; in experiment [5] it was 55.7%; in experiment [6] it was 69.9%. In addition, the growth in [7] was 34.2%; in experiment [8], 29.9%; in [9] it was 63.9%; in experiment [10], -64.8% (active).

In the case of `Nc1nc(Nc2ccccc2SSc2ccccc2Nc2nc(N)nc(-c3cccs3)n2)nc(-c2ccsc2)n1`, the growth in experiment [1] is 95.1%; in experiment [2], 80.9%; in [3] it was 106%; in [4] it was 75.8%; in experiment [5], 109%; in [6], 79.6%. Also, the growth in [7] was -53.4% (active); in [8] it was 105%; in experiment [9] it was 101%; in experiment [10], 96.5%.

Consider `O=C(/C=C(O)/C=C/c1ccc(SC(F)(F)F)cc1)/C=C/c1ccc(SC(F)(F)F)cc1`, for which the growth in [1] is 97.2%; in experiment [2] it was 77.6%; in [3], 98.6%; in experiment [4] it was 99.8%; in experiment [5], 104%; in experiment [6], 86.3%. Moreover, the growth was 97.5% in [7], 106% in experiment [8], 104% in experiment [9] and 79.9% in experiment [10].

Regarding `O=C(/C=C/c1ccc(Cl)cc1)c1ccc(NC(=O)N2CCN(c3cc4c(cc3F)c(=O)c(C(=O)O)cn4C3CC3)CC2)cc1`, the growth is 98.5% in experiment [1]; 65% in [2]; 103% in experiment [3]; 93% in experiment [4]; 97.9% in [5]; 89.3% in experiment [6]. Further, the growth was 108% in [7], 81.7% in experiment [8], 105% in experiment [9] and 104% in [10].

For `CN1CCN(C(=O)[C@]23CCC(C)(C)C[C@H]2C2=CC[C@@H]4[C@@]5(C)C/C(=C/c6ccncc6)C(=O)C(C)(C)[C@@H]5CC[C@@]4(C)[C@]2(C)CC3)CC1`, the growth was 68.4% in experiment [1]; 19% in [2]; 57.7% in [3]; 64.2% in experiment [4]; 27.6% in experiment [5]; 64.4% in [6]. In addition, the growth in experiment [7] was 67.1%; in [8], 69.3%; in experiment [9], 57.5%; in experiment [10], 57.4%.

`COC(=O)C(OC(C)=O)C(OC(C)=O)c1ccc(OC)c(OC)c1` (stereo not given): the growth in [1] was 102%; in [2], 83.2%; in experiment [3], 104%; in experiment [4] it was 92.7%; in experiment [5], 125%; in [6] it was 99.6%. The growth in experiment [7] is 101%; in [8], 105%; in [9], 82.5%; in [10] it was 93.9%.

`Cc1c(C(=O)NCCC(=O)NO)sc2ncnc(Nc3ccc(NC(=O)Nc4cccc(C(F)(F)F)c4)cc3)c12`: the growth was 105% in experiment [1]; 104% in experiment [2]; 112% in experiment [3]; 105% in experiment [4]; 104% in experiment [5]; 93.4% in [6]. The growth is 91.8% in experiment [7], 79% in experiment [8], 108% in experiment [9] and 107% in experiment [10].
